Source: PubChem BioAssay (Tox21)
Inconclusive results are not listed. Active and inactive are the calls of the source. Calls come from the whole dose curve; as a rule, active = well fitted curve in the direction sought with a large enough effect in the repeat runs; inconclusive = weak or mixed curves; inactive = no such curve, though single readings can be large; an effect the other way counts as inactive or inconclusive.

Columns and labels:
[1] = A CellTox Green Cytotoxicity Assay to monitor cytotoxicity in HepG2 cells - 0 hour (AID 1224882); note: nearly all actives have a fitted effect of over 35% in size
Outline: (§1)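 Real-time cytotoxicity: fluorescence of a cell-impermeant cyanine dye binding DNA of dead HepG2 cells, measured repeatedly (0–40 h) during compound exposure at 37 C. Cells seeded 600/well with reagent, dosed after 5 h.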

[2] = A CellTox Green Cytotoxicity Assay to monitor cytotoxicity in HepG2 cells - 32 hour (AID 1224883); note: nearly all actives have a fitted effect of over 50% in size; note: potency is the fitted concentration of half-maximal effect
Outline: as §1

[3] = A CellTox Green Cytotoxicity Assay to monitor cytotoxicity in HEK293 cells - 8 hour (AID 1224884); note: nearly all actives have a fitted effect of over 35% in size
Outline: (§2)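 Fluorescence from a DNA-binding dye excluded by viable cells was measured repeatedly in the same HEK293 wells (600 cells/well) during continuous compound exposure at 37 C. Each assay gives one read point: 0, 8, 16, 24, 32 or 40 h.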

[4] = qHTS RealTime-Glo MT Cell Viability Assay in HepG2 cells - 16 hour (AID 1224885); note: nearly all actives have a fitted effect of over 50% in size; note: potency is the fitted concentration of half-maximal effect
Outline: (§3)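 Cell number in HepG2 cultures estimated from NanoLuc luminescence generated by metabolic reduction of a prosubstrate by living cells. The homogeneous, nonlytic format allowed repeated reads at 0, 8, 16, 24, 32 and 40 h of compound exposure.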

[5] = qHTS RealTime-Glo MT Cell Viability Assay in HEK293 cells - 24 hour (AID 1224886); note: nearly all actives have a fitted effect of over 50% in size; note: potency is the fitted concentration of half-maximal effect; for activity change, negative = cytotoxicity: top concentration of the series differs between compounds
Outline: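 Homogeneous bioluminescent viability format in HEK293 cells (600 cells/well). Following 5 h at 37 C/5% CO2, 23 nL compound was pintooled; the signal was measured repeatedly during 40 h incubation.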

[6] = qHTS RealTime-Glo MT Cell Viability Assay in HEK293 cells - 8 hour (AID 1224887); note: nearly all actives have a fitted effect of over 50% in size; note: potency is the fitted concentration of half-maximal effect; for activity change, negative = cytotoxicity: top concentration of the series differs between compounds
Outline: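 Luminescence, which tracks viable cell number through reduction of the prosubstrate to a NanoLuc substrate, was read over continuous 37 C culture. Cells (600/well) were premixed with reagent and rested 5 h before 23 nL of compound in DMSO was pinned.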

[7] = A CellTox Green Cytotoxicity Assay to monitor cytotoxicity in HEK293 cells - 16 hour (AID 1224888); note: nearly all actives have a fitted effect of over 35% in size; note: potency is the fitted concentration of half-maximal effect
Outline: as §2

[8] = qHTS RealTime-Glo MT Cell Viability Assay in HepG2 cells - 0 hour (AID 1224889); note: nearly all actives have a fitted effect of over 50% in size; note: potency is the fitted concentration of half-maximal effect
Outline: as §3

[9] = qHTS assay to identify small molecule antagonists of the estrogen receptor alpha (ER-alpha) signaling pathway using the BG1 cell line in the presence of 0.1 nM 17-beta-estradiol - cell viability counter screen (AID 1259241); note: nearly all actives have a fitted effect of over 40% in size; note: potency is the fitted concentration of half-maximal effect
Outline: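 VM7Luc4E2 cells (endogenous ER-alpha, 4×ERE-luciferase), hormone-starved 5 days in charcoal-stripped FBS, were treated with compounds plus 0.1 nM 17beta-estradiol for 22 hr at 37C; viability read in same wells as CellTiter-Fluor live-cell protease fluorescence.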

[10] = A CellTox Green Cytotoxicity Assay to monitor cytotoxicity in HepG2 cells - 8 hour (AID 1224890); note: nearly all actives have a fitted effect of over 45% in size
Outline: as §1
% is set by controls: 0 for no effect and ±100 for the full control effect.

OCC1CC2CC1C1CCC(CO)C21 (configuration not stated)
inactive: Potency [1] | Potency [2] | Potency [3] | Potency [4] | Potency [5] | Potency [6] | Potency [7] | Potency [8] | Potency [9]

O=C(NS(=O)(=O)/C=C/c1cccs1)c1ccc(F)cc1Br
active: Potency [8] 15.5 µM
inactive: Potency [1] | Potency [2] | Potency [3] | Potency [4] | Potency [5] | Potency [6] | Potency [7] | Potency [9]

C[C@H](CCC(=O)O)[C@H]1CC[C@H]2[C@@H]3[C@H](O)C[C@@H]4C[C@H](O)CC[C@]4(C)[C@H]3CC[C@]12C
inactive: Potency [1] | Potency [2] | Potency [3] | Potency [4] | Potency [6] | Potency [7] | Potency [8] | Potency [10] | Potency [9]

CN1CCC[C@@H]1c1cccnc1
inactive: Potency [1] | Potency [2] | Potency [3] | Potency [4] | Potency [5] | Potency [6] | Potency [7] | Potency [8] | Potency [9]

CC/C(=C\C(=N/O)C(N)=O)C(C)[N+](=O)[O-] (configuration not stated)
inactive: Potency [1] | Potency [2] | Potency [3] | Potency [4] | Potency [6] | Potency [7] | Potency [8] | Potency [10] | Potency [9]

CC[C@@H]1C[C@H](N(Cc2cc(C(F)(F)F)cc(C(F)(F)F)c2)C(C)=O)c2cc(C(F)(F)F)ccc2N1C(=O)OC(C)C
inactive: Potency [1] | Potency [2] | Potency [3] | Potency [4] | Potency [6] | Potency [7] | Potency [8] | Potency [10] | Potency [9]

CCC(C)N(C)C(=O)c1cc2ccccc2c(-c2ccccc2Cl)n1 (configuration not stated)
inactive: Potency [1] | Potency [3] | Potency [4] | Potency [6] | Potency [7] | Potency [10] | Potency [9]
active: Potency [2] 25.2 µM | Potency [8] 20 µM

Cc1ncsc1CCO
inactive: Potency [1] | Potency [2] | Potency [3] | Potency [4] | Potency [5] | Potency [6] | Potency [7] | Potency [8] | Potency [9]

C=C(C)C(=O)OC(C)C
inactive: Potency [1] | Potency [2] | Potency [3] | Potency [4] | Potency [5] | Potency [6] | Potency [7] | Potency [8] | Potency [9]

COC(=O)CSc1cc(N=c2sc(=O)n3n2CCCC3)c(F)cc1Cl
inactive: Potency [1] | Potency [2] | Potency [3] | Potency [4] | Potency [5] | Potency [6] | Potency [8] | Potency [10] | Potency [9]

C[C@@H](C1=C(CCN(C)C)Cc2ccccc21)c1ccccn1
inactive: Potency [1] | Potency [2] | Potency [3] | Potency [4] | Potency [5] | Potency [6] | Potency [7] | Potency [8] | Potency [10] | Potency [9]

O=C(CCN1CCN2CCCC2C1)N1c2ccccc2Sc2ccc(Cl)cc21 (configuration not stated)
inactive: cytotoxicity [1] 0.972% [at 15.8 µM] | cytotoxicity increase [2] 16.3% [at 15.8 µM] | cytotoxicity increase [3] -4.39% [at 15.8 µM] | activity change, negative = cytotoxic [4] -5.42% [at 15.8 µM] | activity change, negative = cytotoxicity [5] -17.5% [at 15.8 µM] | activity change, negative = cytotoxicity [6] -6.11% [at 15.8 µM] | activity change [7] 1.83% [at 15.8 µM, active compounds read high] | activity change, negative = cytotoxicity [8] -0.655% [at 15.8 µM] | activity change, negative = cytotoxicity [9] -14.8% [at 19 µM]

CCN(CC)CCc1nc(-c2ccccc2)no1
inactive: Potency [1] | Potency [2] | Potency [3] | Potency [4] | Potency [5] | Potency [6] | Potency [7] | Potency [8] | Potency [9]

CNS(=O)(=O)Cc1ccc2[nH]cc(CCN(C)C)c2c1
inactive: Potency [1] | Potency [2] | Potency [3] | Potency [4] | Potency [5] | Potency [6] | Potency [7] | Potency [8] | Potency [9]

NCCCOCCOCCOCCCN
inactive: Potency [1] | Potency [2] | Potency [3] | Potency [4] | Potency [5] | Potency [6] | Potency [7] | Potency [8] | Potency [9]

CC(=O)CC(=O)c1ccccc1
inactive: Potency [1] | Potency [2] | Potency [3] | Potency [4] | Potency [6] | Potency [7] | Potency [8] | Potency [10] | Potency [9]

OC(CCN1CCCCC1)(c1ccccc1)C1CCCCC1 (configuration not stated)
inactive: Potency [1] | Potency [2] | Potency [3] | Potency [4] | Potency [6] | Potency [7] | Potency [8] | Potency [10] | Potency [9]

CC(C)(C)c1cc(CO)cc(C(C)(C)C)c1O
inactive: Potency [1] | Potency [2] | Potency [3] | Potency [4] | Potency [7] | Potency [8] | Potency [9]

NC(N)=NN=C(/C=C/c1ccc([N+](=O)[O-])o1)/C=C/c1ccc([N+](=O)[O-])o1
active: Potency [2] 2.39 µM | Potency [4] 2.13 µM | Potency [6] 6.01 µM | Potency [7] 9.52 µM | Potency [9] 11.9 µM
inactive: Potency [1] | Potency [8]

C=CC(=O)OCC(C)OCC(C)OCC(C)OC(=O)C=C (configuration not stated)
active: Potency [2] 54.9 µM | Potency [5] 43.6 µM
inactive: Potency [1] | Potency [3] | Potency [6] | Potency [7] | Potency [8] | Potency [10] | Potency [9]
